High-throughput results: PubChem, National Center for Advancing Translational Sciences (NCATS)
AmpC no deterg: qHTS Inhibitors of AmpC Beta-Lactamase (assay without detergent); P00811; AmpC nitrocefin hydrolysis, absorbance 480 nm, 0.0001% Triton; Potency, µM (top dose mostly 57.1 µM), without a hit: at the top dose activity change, negative = inhibition, usual class: inhibitors; actives 0.52% (n = 330,000); AID 485341, 2010;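 note: potency is the fitted concentration of half-maximal effect; plate controls were no compound for no effect and no enzyme for full effect; nearly all actives have a fitted effect of over 20% in size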
Target sequence (P00811 whole entry, looked up): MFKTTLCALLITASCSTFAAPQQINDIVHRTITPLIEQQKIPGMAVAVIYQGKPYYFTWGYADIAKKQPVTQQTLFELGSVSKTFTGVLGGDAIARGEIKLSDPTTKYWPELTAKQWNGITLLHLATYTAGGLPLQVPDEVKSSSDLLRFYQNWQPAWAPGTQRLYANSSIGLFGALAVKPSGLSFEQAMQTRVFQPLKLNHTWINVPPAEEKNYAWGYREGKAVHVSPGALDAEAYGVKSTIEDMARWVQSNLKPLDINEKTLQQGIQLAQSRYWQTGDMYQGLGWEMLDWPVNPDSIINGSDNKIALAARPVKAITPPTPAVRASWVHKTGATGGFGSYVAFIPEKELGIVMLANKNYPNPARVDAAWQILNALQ
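20 mM phosphate pH 7.0 + 0.01% (detergent screen) or 0.0001% Triton X-100; 5.3 nM AmpC reagent; cpd preinc 15 min RT; nitrocefin (800 uM stock) to start; A480 q20 s × 4 min; Activity was normalised to no-enzyme and no-compound control wells.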
FMDV antiviral: High Throughput Screening for Foot and Mouth Disease Virus Antivirals | FMDV antiviral cell-based qHTS | AID 1159524, 2015 | actives 1.2% (n = 410,000) | Potency, µM (highest dose often 57.9 µM), for inactives: at the highest dose activity change, negative = inhibition, actives largely listed as inhibitors; calls by dose curve; tested in HEK293T cells; note: read-out not given here; potency is the fitted concentration of half-maximal effect; nearly all actives have a fitted effect of over 45% in size
AmpC detergent: qHTS Inhibitors of AmpC Beta-Lactamase (assay with detergent). P00811. AmpC hydrolysis of nitrocefin, absorbance 480 nm, 0.01% Triton. Potency, µM (highest dose often 114 µM), without a hit: at the highest dose activity change, negative = inhibition, actives largely listed as inhibitors. actives 0.041% (n = 370,000). AID 485294, 2010;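 note: potency is the fitted concentration of half-maximal effect; 0% = no-compound wells and -100% = no-enzyme wells; nearly all actives have a fitted effect of over 25% in size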
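AmpC (5.3 nM in the dispensed reagent) in 20 mM phosphate pH 7.0 with 0.01% (detergent screen) or 0.0001% Triton X-100 was preincubated with compounds for 15 min at room temperature. Nitrocefin was then added from an 800 uM solution, and hydrolysis was followed at 480 nm.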
HCMV antiviral: qHTS Assay for inhibitors of the human cytomegalovirus (HCMV) | AID 1259415, 2018 | activity change, negative = inhibition, % at 57.5 µM | HFF cells, HCMV-luciferase reporter, 72 h; hits give low values | actives 4.5% (n = 410,000); in the data active = activity change below about -60%; inconclusive = no clear call, values can overlap the other calls; inactive = above about -39%
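Human foreskin fibroblasts infected with luciferase-reporter HCMV at MOI 1 PFU/cell, compounds at two doses. Luciferase measured 72 h post infection; normalized to buffer-only basal and Salinomycin (10uM) controls.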
HCV inh: qHTS Assay for Inhibitors of Hepatitis C Virus (HCV); Huh7.5.1 HCVcc-Cre infection, luciferase reporter, 44 h; Potency, µM (top dose mostly 41.8 µM), without a hit: top-dose activity change, negative = inhibition, hits mostly inhibitors; actives 3.4% (n = 340,000); note: potency is the fitted concentration of half-maximal effect
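Reporter virus HCVcc-Cre (~0.5 moi) infects cells exposed to compound; seeding density 1,000 cells/well with 4 h settling beforehand. Luminescence, 15 sec read, taken 44 h post-infection following a 15 min RT substrate incubation.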
Active calls of the source: *; ? = inconclusive; nt = not tested or not shown; ! = not confirmed by another sample; [ ] = another dose, or the depositor's remark. Rows were chosen to be rich in hits. Some 7.3% of all compounds tested hit in one or more screens of this group. Unless noted, calls come from the whole dose curve; as a rule, active = well fitted curve in the direction sought with a large enough effect; inconclusive = small, poorly fitted or top-dose-only effect, or another doubt; inactive = no such curve, though single readings can be large; an effect the other way counts as inactive or inconclusive. Unless noted, % is set by controls: 0 for no effect and ±100 for the full control effect.

SMILES	AmpC no deterg	FMDV antiviral	AmpC detergent	HCMV antiviral	HCV inh
COc1ccc2ccccc2c1CN1CCN(Cc2ccccc2)CC1	21.1%	nt	-0.8%	-74.7*	-11.9%
CCN1/C(=C(\O)c2ccccc2)C(=O)c2ccccc2S1(=O)=O	-34.7%	0.0%	-4.5%	-87.6*	6.2%
COc1ccc(N(CC(=O)NCc2ccco2)C(=O)CNS(=O)(=O)c2ccc(Cl)cc2)cc1	-10.3%	5.9%	4.9%	-19.5	2.6%
COc1ccc2nc(C)cc(Nc3ccc(Cl)c(Cl)c3)c2c1	nt	?	-9.3%	-106.1*	nt
Cc1c(O)ccc(/C(Cc2ccc3ccccc3n2)=N\O)c1O	-50.5%	14.5%	3.1%	2.4	11.2µM*
CC1=CC(C)(C)Nc2ccc(OC(=O)c3cccnc3)cc21	10.3%	28.2µM*	?	-91.7*	?
CC1(C(=O)Nc2cnc3ccccc3c2)CCN1Cc1ccccc1Cl (stereo not given)	nt	0.0%	nt	-76.5*	nt
COc1ccc(/C=C/c2nc(C)c(-c3ccccc3)c(=O)[nH]2)cc1OC	83.9%	-25.5%	0.5%	-65.1*	-0.3%
Cc1onc(-c2c(Cl)cccc2Cl)c1C(=O)N=S(C)(=O)c1ccccc1 (stereo not given)	2.2%	-12.8%	4.1%	22.6	13.3%
CC(C)CCNC(=O)Cn1c2c(c(-c3ccccc3Cl)cc1=O)CCC2	1.3%	-21.5%	-6.7%	-79.8*	-23.6%
Cc1[nH]c2ccccc2c1SCc1n[nH]c(=S)n1C	-17.1%	-21.6%	5.3%	-77.7*	-23.0%
O=C(CSCc1ccc(Cl)cc1)Nc1cc([N+](=O)[O-])ccc1O	-49.6%	-9.7%	-5.0%	-35.9	2.24µM*
CC(C)n1c(=S)[nH]c2cc(Cl)ccc21	-27.0%	-12.1%	3.3%	-72.0*	2.8%
CCOc1nc2cccc(C(=O)OC(C)OC(=O)OC3CCCCC3)c2n1Cc1ccc(-c2ccccc2-c2nn[nH]n2)cc1 (stereo not given)	nt	-8.3%	nt	-85.5*	nt
CC(C)Cc1ccc(C(C)C(N)=Nc2ccc(O)cc2)cc1 (stereo not given)	nt	-16.6%	nt	-11.1	?
CC(C)(C)n1nnnc1C(c1ccccc1)N1CCN(c2ncc(C(F)(F)F)cc2Cl)CC1 (stereo not given)	nt	?	nt	-77.5*	nt
N#Cc1ccc(CN2CCCC3(CCN(C(=O)c4csnn4)CC3)C2)cc1	nt	3.2%	nt	nt	nt
COc1ccccc1CNC(=O)CNCCc1ccc(OC)c(OC)c1	-11.9%	-2.7%	?	24.6	5.5%
CC1/C(=N/O)CC(c2ccccc2)NC1c1ccccc1 (stereo not given)	-23.2%	-25.1%	?	-27.6	-3.4%
CN1/C(=C\C(=O)COC(=O)c2ccc(O)c(O)c2)C(C)(C)c2ccccc21	-39.1%	0.0%	-10.6%	-78.6*	?
COc1ccc(C2=NOC(Cn3c(Cc4ccc(Cl)cc4)nc4c3c(=O)n(C)c(=O)n4C)C2)cc1 (stereo not given)	3.2%	-20.2%	-8.5%	-9.3	1.41µM*
CCOc1ccc(Nc2c(S(=O)(=O)c3ccccc3)cnc3ccc(F)cc23)cc1	nt	-9.6%	-5.1%	-30.3	nt
Cc1cccc(-c2cc3nc(C)cc(C)n3n2)c1	12.9%	49.6%	7.7%	172.2	10µM*
CCOc1ccc(S(=O)(=O)N2CCCC(C(=O)NCc3ccncc3)C2)cc1C (stereo not given)	119.1%	-12.4%	-2.8%	-76.0*	?
O=c1ncn(C2CCCCC2)c(=O)[nH]1	nt	2.7%	nt	-19.5	2.2%
SMILES	AmpC no deterg	FMDV antiviral	AmpC detergent	HCMV antiviral	HCV inh
CCOc1ccc(S(=O)(=O)N2CCCC(C(=O)NCc3ccncc3)C2)cc1Cl (stereo not given)	91.5%	0.9%	-6.1%	-30.6	-11.1%
O=C(NC1CCCC1)c1ccc(Cl)s1	-21.2%	-13.6%	-5.8%	-76.6*	-4.3%
OCCN1CCN(Cc2ccc3c(c2)CN(Cc2cccn2-c2ccccn2)CCO3)CC1	nt	-11.8%	nt	nt	nt
CCc1ccc(/C=C2\SC(=S)N(CCCC(=O)Nc3nccs3)C2=O)cc1	-14.7%	13.8%	?	-93.5*	13.0%
COc1cccc(C(=O)N(Cc2cc3cc4c(cc3nc2N(C)C)OCO4)CC2CCCO2)c1 (stereo not given)	nt	11.0%	nt	nt	nt
CCOC(=O)N1CCN(c2nc(-c3ccc(OC)cc3)no2)CC1	31.3%	2.6%	?	?	12.6µM*
Cc1nc(NCc2c(F)cccc2F)sc1-c1ccn(CCN2CCOCC2)n1	nt	-10.6%	nt	nt	nt
COC(=O)C(NC(=O)c1ccco1)(Nc1nc(C2CC2)cs1)C(F)(F)F (stereo not given)	-10.8%	13.3%	-6.1%	-66.9*	-11.6%
CC(=O)Nc1cccc(-c2ccnc3c2CC(C)(C(=O)Nc2cccnc2)O3)c1 (stereo not given)	nt	0.0%	nt	14.8	nt
CC(C)C(=O)Nc1ccc(C(=O)N/N=C/c2cc(Br)cc(Br)c2O)cc1	-17.9%	-13.3%	-6.6%	-78.2*	?
CCCCN(C)CCCNC(=O)c1cn(CC)c2ccc(S(=O)(=O)N3CCc4ccccc4C3)cc2c1=O	131.5%	-16.9%	-10.4%	-67.6*!	?
COc1ccc(OC)c(/C=N\NC(=O)c2ccc(-c3ccccc3)cc2)c1	-35.3%	-19.5%	3.3%	-8.4	?
O=C(Nc1ccc(S(=O)(=O)NCC2CCCO2)cc1)c1ccc(Cl)cc1[N+](=O)[O-] (stereo not given)	-33.6%	25.1%	-0.9%	1.5	25.1µM*
COc1ccc2nc(C)cc(Nc3ccc(C)cc3)c2c1	-22.5%	-16.2%	-12.8%	-22.6	?
Clc1cccc(Nc2nc(-c3ccncc3)cs2)c1	-25.4%	-10.8%	-3.7%	145.6	10µM*
Cc1ccccc1CCNC(=O)c1ccc(Cn2c(=O)c3cccn3c3cccnc32)cc1	nt	-27.5%	2.5%	-8.9	nt
CN(C)CCCNS(=O)(=O)c1ccc(NC2CCCCCC2)c([N+](=O)[O-])c1	103.8%	-26.2%	-1.6%	-69.1*	5.62µM*
CN(CCO)C(=O)c1nc[nH]c1C(=O)N1CCN(c2ccccc2)CC1	nt	nt	nt	-3.4	nt
CC1CN(S(=O)(=O)c2cccc(C(=O)OCCOc3ccccc3)c2)CC(C)O1 (stereo not given)	74.9%	?	-2.0%	-13.3	?
